Assay results reported in PubChem BioAssay AID1851 (National Center for Advancing Translational Sciences (NCATS), 2009).
Values joined by “and” are separate entries in the source; they are usually repeats but may differ in a detail not shown here. Identical values can stand only once. Hit rate of the full screen: of about 16,000 compounds, about 2,600 (16%) were called active. Not shown: some 20% with an inconclusive outcome. The list is a sample of the results. Values without a mark were called inactive. The call rests on the fitted dose curve; in most records, active means well fitted curve in the direction sought with a large enough effect; inconclusive means small, poorly fitted or top-dose-only effect, or effect the other way; inactive means no such curve, though single readings can be large or run the other way.

molecular target: Cytochrome P450 2D6 (Homo sapiens) (UniProt P10635); test: Cytochrome panel assay with activity outcomes; conditions: recombinant CYP, pro-luciferin dealkylation, luminescence, p450-cyp2d6; series mostly up to 57.1 µM; activity, negative = inhibition: at the top concentration
Sequence (P10635 whole entry, looked up): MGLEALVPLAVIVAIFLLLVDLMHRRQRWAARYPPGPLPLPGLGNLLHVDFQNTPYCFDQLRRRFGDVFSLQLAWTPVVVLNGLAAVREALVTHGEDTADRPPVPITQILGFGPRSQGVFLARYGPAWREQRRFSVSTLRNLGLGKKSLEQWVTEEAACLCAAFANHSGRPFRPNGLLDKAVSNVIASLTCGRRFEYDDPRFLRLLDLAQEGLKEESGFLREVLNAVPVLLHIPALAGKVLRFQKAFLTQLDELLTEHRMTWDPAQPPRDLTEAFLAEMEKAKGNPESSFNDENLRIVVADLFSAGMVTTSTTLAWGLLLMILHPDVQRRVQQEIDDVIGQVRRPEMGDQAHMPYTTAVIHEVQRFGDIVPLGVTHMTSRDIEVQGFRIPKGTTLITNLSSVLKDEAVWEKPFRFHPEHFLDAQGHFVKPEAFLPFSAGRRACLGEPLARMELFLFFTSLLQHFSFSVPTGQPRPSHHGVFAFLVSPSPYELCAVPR
On the % scale 0 is the no-effect control and ±100 the full control effect.

Compound	activity, negative = inhibition	AC50
CCOc1cc(/C=N/O)cc(Cl)c1OC	-0.0031%	
CC(C)(C)Nc1nc(N2CCCC2)nc(N2CCCC2)n1		3.55 µM (active)
O=C(Nc1ccccc1)N1CCC2(CC1)CCN(C(=O)c1cnccn1)CC2	1.86%	
Cc1cnn(-c2cc(N/N=C/c3ccccc3F)ncn2)c1		inactive
CCn1c(SCc2cccc(C)c2)nnc1-c1ccc(C)cc1	-14.5%	
Cn1cc(-c2nc3cnc(N4CCNCC4)nc3n(C)c2=O)c2ccccc21	-6.12%	
CCCc1nnc(NC(=O)CCC(=O)N2CCN(c3ccccn3)CC2)s1	-3.96%	
O=C(Nc1ccccc1C(=O)Nc1ccc2c(c1)OCO2)c1ccco1		12.6 µM (active)
Cc1cc(C)cc(-n2c(C)cc(C=C(C#N)C#N)c2C)c1	25.6%	
CCCc1ccc(-c2cc(C(=O)NN3CCOCC3)c3ccccc3n2)cc1	-8.77%	
O=C(O)CC12C[C@H]3C[C@@H](CC(O)(C3)C1)C2	1.29% [at 11.4 µM]	
c1ccc2c(c1)-c1nc3ccccc3cc1[C@H]2N1CCOCC1	-4.83% [at 11.4 µM]	
c1ccc(CNc2ncncc2-c2ccoc2)cc1		20 µM (active)
O=[N+]([O-])c1cccc2c[nH]nc12	18.5%	
Cc1nnc(SCC(=O)N2CC(=O)Nc3ccccc32)n1Cc1ccccc1	-3.02%	
CC(=O)NC1=NN(c2ccccc2)C(=O)C1	22.6%	
CC(C)C(=O)Nc1ccc(C(=O)NNC(=O)CCCOc2ccc(Cl)cc2Cl)cc1	-9.88%	
O=C(O)C1=C/C(=C(/c2ccccc2)c2cc(C(=O)O)c(O)c3ccccc23)c2ccccc2C1=O	14% [at 11.4 µM] and -3.21% [at 11.4 µM]	
Cn1c(CN2CCCC2)nc2cc(NC(=O)C3CCCCC3)ccc21	-1.37%	
Clc1ccc(-c2nnc(CCc3ccccc3)o2)c(Cl)c1		11.2 µM (active)
COc1ccc(S(=O)(=O)Nc2ccc(S(=O)(=O)N3CCCCC3)cc2)cc1C	-0.01%	
CCc1cccc(N(C)C(N)=Nc2cccc3ccccc23)c1		0.2 µM (active)
CNc1ncncc1-c1ccccc1OC	-8.63%	
Cn1cc(-c2nc3cnc(Oc4cccc(Cl)c4)nc3n(CCC#N)c2=O)c2ccccc21	-4.89%	
CN1CCC(N(C)C(=O)CCc2nc3ccccc3c(=O)[nH]2)CC1	5.72%	

Compound	activity, negative = inhibition	AC50
Cc1ccc(NC(=O)CCC(=O)NNS(=O)(=O)c2ccccc2)c(C)c1	-2.14%	
O=C1/C(=C/c2cccnc2)SC(=S)N1Cc1ccco1	-20.9% [at 11.4 µM]	
CCn1c2ccccc2c2cc(NC(=O)C(C)Oc3ccc(OC)cc3)ccc21 (configuration not stated)	-24.2%	
Cc1cc(C(F)F)n2nc(C(=O)Nc3sc4c(c3C#N)CCC(C)C4)nc2n1 (configuration not stated)	-32.8%	
COCCn1c(=O)c(-c2cc(F)cc(F)c2)nc2cnc(N(C)C)nc21	11.4%	
Cc1cc2cc(C)c3nnc(SCC(=O)NCc4ccc5c(c4)OCO5)n3c2cc1C		17.8 µM (active)
Cc1noc(C)c1C(=O)N1CCC2(CCCN(Cc3nccs3)C2)CC1	-12.8%	
O=C(CCS(=O)(=O)c1cccs1)N1CCN(c2ccc(F)cc2)CC1		20 µM (active)
O=C(O)c1cc(C(=O)O)nc(C(=O)O)c1	0.571% [at 11.4 µM]	
O=C(NCc1nc2ccccc2[nH]1)[C@H]1C[C@@H]1[C@H](NP(=O)(c1ccccc1)c1ccccc1)c1ccccc1	-9.56%	
O=C1NCCCC1C(=O)Nc1ccccc1C(F)(F)F (configuration not stated)	-13.4%	
OCCCN=C1CCCCC1	-10.2% [at 11.4 µM]	
Cn1cccc1C(=O)N1CCC2(CC1)CN(c1ccncc1)C2	-7.3%	
O[C@H](CNc1ccccn1)c1ccccc1		1.58 µM (active)
Cc1ccccc1C(=O)NNC(=O)c1ccoc1C	-3.55%	
Cc1ccc(S(=O)(=O)N[C@H](CO)C(=O)O)cc1	1.97% [at 11.4 µM]	
Oc1ccccc1CNn1cnnc1	17.8%	
CNc1nc(NCCOC23CC4CC(CC(C4)C2)C3)nc(OCC(F)(F)F)n1	-17%	
CC(C)(C)C(=O)N1CCN(c2ccc([N+](=O)[O-])c(NCC3CCCO3)c2)CC1 (configuration not stated)	-24.3%	
COc1ccccc1N1CCN(c2nc(-c3ccccc3)cc(C(F)(F)F)n2)CC1	-3.52%	
CCn1c2ccccc2c2nnc(NCCCO)nc21	3.89% [at 11.4 µM]	
O=C(c1csnn1)N1CCC2(CC1)CN(c1ccccn1)C2		12.6 µM (active)
Cc1c(NC(=O)Nc2c(Cl)cccc2Cl)c(=O)n(-c2ccccc2)n1C	-4.06% [at 11.4 µM]	
Cc1ccccc1-n1ncc2c(SCC(=O)N3c4ccccc4CC3C)ncnc21 (configuration not stated)	-4.18%	
COc1ccc(-c2cc(C(F)(F)F)nc(NCc3cccnc3)n2)cc1		31.6 µM (active)

Compound	activity, negative = inhibition	AC50
COC(=O)c1[nH]c2cccc(OC)c2c1NC(=O)CN(C)CC1OCCO1	4.53%	
O=C(O)[C@@H]1CS[C@@]2(CCCN(Cc3ccccc3)C2)N1	-2.15% [at 11.4 µM]	
CS(=O)(=O)N1CCC2(CCN(C(=O)Nc3cccc(F)c3)CC2)CC1	-11.1%	
O=C(CN(c1ccccc1)S(=O)(=O)c1ccccc1[N+](=O)[O-])NN=C1CCCCCCC1		4.47 µM (active)
Nc1ccc(S(=O)(=O)c2ccc(NC(=O)c3cccnc3)cc2)cc1	-2.49% [at 11.4 µM]	
Cc1cc(N)n(-c2ccccc2)n1	9.11%	
O=c1cnc2cnc(Oc3ccccc3)nc2n1C1CC1	-9.03%	
Nc1ccc(C(=O)C[C@H](N)C(=O)O)cc1O	-0.576% [at 11.4 µM]	
CC1CCC(C(C)C)C(OCC(O)CN2CCN(Cc3ccccc3)CC2)C1 (configuration not stated)		0.112 µM (active)
O=C(c1cnccn1)N1CCC2(CC1)CN(Cc1nccs1)C2	8.12%	
CCN(CC)CCC[C@H](C)Nc1c2ccc(Cl)cc2nc2ccc(OC)cc12		200 nM (active) and 126 nM (active)
COc1cccc(-c2nc(N(C)C)c3ccccc3n2)c1		12.6 µM (active)
N[C@@H](COP(=O)(O)O)C(=O)O	13.7%	
C1CCN(CC[C@@H]2CCCCN2)CC1	-9.75% [at 11.4 µM]	
Cc1cc(C)n(Cc2ccc(NC(=O)c3ccc(COc4ccccc4Br)cc3)cc2)n1	-11.6%	
C[N+](C)([O-])CCC=C1c2ccccc2CCc2ccccc21	-5.43% [at 11.4 µM]	
Cc1ccc2cc(CCNC(=O)c3ccc(Br)o3)c(=O)[nH]c2c1	-5.59%	
COCCn1c(=O)c(-c2ccc(Cl)cc2)nc2cnc(N3CCOCC3)nc21	3.63%	
O=C(Nc1ccccc1)N1CCCC2(CCNCC2)C1	-13.6%	
COc1ccc(Oc2ncc3nc(C)c(=O)n(-c4ccc(OC)cc4)c3n2)cc1	-5.24%	
C=CCc1ccccc1OC[C@H](O)CNC(C)C		6.31 µM (active)
O=C1c2cccc([N+](=O)[O-])c2C(=O)N1c1ncn[nH]1	10.8% [at 11.4 µM]	
COc1ccc(-c2nc3cnc(Nc4cccc(OC)c4)nc3n(CCC#N)c2=O)cc1	0.405%	
COc1cccc(Nc2ncc3nc(-c4ccc(Cl)cc4)c(=O)n(CCC#N)c3n2)c1	9.73%	
CCn1c(COc2ccccc2)nnc1SCC(=O)Nc1cc(OC)ccc1OC	-25.2%	

Compound	activity, negative = inhibition	AC50
CCCOc1ccc(C(=O)NNC(=S)NC(=O)c2cc(-c3ccccc3)nc3ccccc23)cc1	3.87%	
COC(=O)CSC(C(=O)Nc1ccc(C)c(C)c1)c1ccccc1 (configuration not stated)	-15.4%	
O=C(CCN1C(=O)c2ccccc2C1=O)Oc1ccc2ccccc2c1	-12.4%	
COc1ccc(/C(O)=C2\C(=O)C(=O)N(c3cc(C)on3)C2c2ccc(OC)c(OC)c2)cc1OC (configuration not stated)	12.4%	
CCOC(=O)c1c(NC(=O)CCc2ccc(CC)o2)sc(C)c1C	-3.27%	
O=C(O)[C@@H]1[C@@H](C(=O)NCc2ccncc2)[C@@H]2C=C[C@@H]1O2	-9.91% [at 11.4 µM]	
COc1ccc(C(=O)N/C(=C/c2cccs2)C(=O)NCCCn2ccnc2)cc1OC	-6.39%	
COc1cccc(-c2cncnc2NC2CCNCC2)c1	-13.3%	
C[C@@H]1O[C@H](O[C@@H]2[C@H](C)O[C@H](O[C@@H]3[C@H](C)O[C@H](O[C@H]4CC[C@]5(C)[C@@H](CC[C@@H]6[C@H]5C[C@@H](O)[C@]5(C)[C@@H](C7=CC(=O)OC7)CC[C@]65O)C4)C[C@@H]3O)C[C@@H]2O)C[C@H](O)[C@@H]1O	4.5% [at 25.6 µM]	
CCCc1nn(-c2ccccc2)c2c1C(c1cccs1)C(C#N)=C(N)O2 (configuration not stated)	-4.88%	
Cc1ccccc1OC1C(=O)N(Cc2ccc3c(c2)OCO3)C1c1sccc1C (configuration not stated)		8.91 µM (active)
COc1cccc(-c2nc(CS(=O)(=O)CC(=O)NCCCOC(C)C)c(C)o2)c1	-7.29%	
c1ccc2sc(NC3=NCN(C4CCCCCC4)CN3)nc2c1		1 µM (active)
Cc1ccc(C(=O)COC(=O)CNC(=O)Cc2ccccc2)cc1[N+](=O)[O-]	-10.1%	
CN1CCc2cc(NC(=O)Nc3cccnc3)ccc21		25.1 µM (active)
Nc1ccc(N2C(=O)c3ccccc3C2=O)c(Cl)c1	-4.95%	
COc1ccc(N2C(=O)NC3CC2(C)Oc2ccccc23)cc1OC (configuration not stated)	-0.582%	
CC(=O)OC[C@@H]1O[C@H](C/C=N\O[C@@H](C)c2cc(-c3c(C)cc(C)cc3C)no2)C=C[C@@H]1OC(C)=O	-0.786% [at 11.4 µM]	
CS(=O)(=O)N1CCN(c2ccc(C(=O)NC3C4CC5CC(C4)CC3C5)cc2[N+](=O)[O-])CC1 (configuration not stated)	-10%	
CC(=O)OC1COC(N2CCc3cc([N+](=O)[O-])ccc32)C(OC(C)=O)C1OC(C)=O (configuration not stated)	27%	
CN(C)CC(CN(C)C)c1ccccn1	6.41% [at 11.4 µM]	
